# Assay results published in ChEMBL document CHEMBL4513216, “Probing the Open Global Health Chemical Diversity Library for Multistage-Active Starting Points for Next-Generation Antimalarials” (ACS Infect Dis, 2020).
# Screen size: about 69,000 compounds; about 8,600 (12%) showed an effect of 50% or more. The sample holds strong results, similar compounds and a random draw of the others, so the mix is not that of the screen.
# Test system: Plasmodium berghei
# Assay: Screen against P. berghei liver stage (PbLuc), transformed with Luciferase, at 10uM
# Assay type: functional, HepG2
# Settings: tested at 10 uM
row,Compound,INHIBITION [%]
1,CN(CC(=O)N(C)C1CCCCC1)Cc1nc2c(cnn2C)c(=O)[nH]1,55.4
2,Cc1cccc(CN2Cc3[nH]nc(COCCO)c3C2)n1,29
3,CO[C@@H]1CN(c2ccccc2)S(=O)(=O)[C@@]12CCN(Cc1cncs1)C2,41.9
4,O=C(NCC(=O)N1CCCC(c2ccccc2)CC1)c1ccoc1 (stereo unspecified),23.4
5,CCC(=O)NCc1cc(Br)c(OC)c(OC)c1,-4.74
6,Cn1cnc2c1CCN(Cc1csc(C3CCCCC3)n1)C2,33.3
7,c1cncc(N2CC[C@@H]3CN(CC4CC4)C[C@@H]3C2)c1,57.4
8,CNCC(=O)N1CC(c2cc(Nc3nc(C)cs3)nc(C)n2)C1,-47.8
9,O=C(Cn1c(=O)[nH]c2cn(-c3ccccc3)c(=O)n21)Nc1ccccc1,23.2
10,Cc1ccc(NC2CCN(C(=O)c3ccco3)CC2)nn1,-17
11,CCCn1cnc2c(cnn2-c2cccc(C)c2C)c1=O,-70.6
12,NC(=O)NC(=O)CCN1CCC(C(=O)c2cc(F)ccc2F)CC1,40.5
13,CCN(CC)C(=O)c1ccc(Cl)c(NC(=O)c2cnc(C)cn2)c1,51.2
14,O=C([C@H]1C[C@@H]2CCN(C3CCOCC3)C[C@H]2O1)N1CCCC1,51
15,O=C1CC(N(C(=O)c2ccc(F)c(C(F)(F)F)c2)C2CC2)C(=O)N1 (stereo unspecified),0.914
16,O=C(NC1CCN(C2CC2)CC1)c1cn(-c2ccc(Cl)cc2)nn1,-6.51
17,CS(=O)(=O)N1CCN(CC(=O)Nc2cccc(Cl)c2)CC1,6.83
18,CN(C)c1ccc(C(=O)N2CCN(CC(C)(C)O)CC2)nn1,21.6
19,CC(C)NC(=O)[C@@H]1CN(Cc2nccs2)C[C@H]2OCC[C@H]21,71.1

row,Compound,INHIBITION [%]
1,Cc1ocnc1C(=O)N1CC[C@@H](O)[C@@H](O)[C@H](N2CCC(F)(F)CC2)C1,59
2,Cc1nc(C(=O)N(C)CC(=O)N(C)C)nn1-c1ccccc1C(C)C,-15.5
3,CCCc1nnc(N2CC[C@@](O)(C3CCOCC3)[C@H](C)C2)s1,60.3
4,CCC[C@@H]1CN(Cc2ccccc2-c2ccco2)C[C@H]1NC(C)=O,-20
5,Cc1nn(C(C)C)c2cnn(CC(=O)N3CCN(C)CC3)c12,21.7
6,NC(=O)NCC(=O)N1C[C@@H]2CC[C@H]1CN(Cc1cscn1)C2,7.3
7,CN(C)CCNC(=O)[C@H]1C[C@H]2CN(C(=O)NCc3ccccc3)C[C@@H]1O2,-0.27
8,Cc1cnn(CC2CCCN2Cc2nc3ccccc3c(=O)[nH]2)c1 (stereo unspecified),26.4
9,CC(=O)N1N=C(c2ccccc2)OC1C(=O)NCCOc1ccccc1 (stereo unspecified),-12.2
10,Cc1cnn(CC2CCCN2Cc2nc(C)c3ccccc3n2)c1 (stereo unspecified),53
11,Cc1nnc(NCCC(=O)N(C)Cc2ccccc2)c(C#N)c1C,-5.65
12,CNC(=O)c1ccc(NC(=O)NC(C)CCc2cccn2C)c(C)c1 (stereo unspecified),23.7
13,O=C1COc2ccc(C(=O)NS(=O)(=O)c3ccccc3F)cc2N1,14.1
14,Cc1oc(-c2ccsc2)nc1CC(=O)NCCCS(C)(=O)=O,5.05
15,CC(C)c1cc2c(s1)NC(c1ccccc1)NC2=O (stereo unspecified),9.63
16,c1ccc(COC[C@H]2CC[C@H]3[C@H](CCN3Cc3cccnc3)O2)nc1,29.9
17,O=C(NCCOc1ccc2c(c1)OCO2)N1CCCC(CO)C1 (stereo unspecified),-27.8
18,Cc1nc(CN2CCC(N(C)Cc3nnc(C4CC4)n3C)C2)oc1C (stereo unspecified),16.8
19,COc1ccccc1-c1nc(C(=O)N(C)C)n2ccncc12,30.8

row,Compound,INHIBITION [%]
1,Cc1ccc(S(=O)(=O)N(C)Cc2cnccn2)cc1N(C)C,26
2,Cn1ccnc1CNC(=O)c1ccnc(C2CCNCC2)c1,-12.4
3,CN(C)C(=O)CNC(=O)c1ccc(Cl)cc1F,-12.6
4,CN(C)C(=O)CN1CCOCC2(CCN(CC3CCOCC3)CC2)C1,34.9
5,COc1cc(-c2nc(N)n[nH]2)cc(OC)c1OC,20.4
6,CC(C)C[C@@H](C(N)=O)n1cc(-c2cncnc2)nn1,12.8
7,O=C(NC[C@]12COC[C@H]1CN(Cc1ccco1)C2)c1ccccc1,54.7
8,CCc1nc2n(n1)CC(NCc1cnc(N(CC)CC)s1)CC2 (stereo unspecified),30.5
9,O=C(C1CCCC1)N1CCC(c2n[nH]c3nccnc23)CC1,51.5
10,O=S(=O)(c1ccc(F)cc1)N1CCCCC1c1cc[nH]n1 (stereo unspecified),13
11,CC(C)Cc1noc(CN(C)c2cc(N(C)C)ncn2)n1,-8.75
12,O=C([C@@H]1C[C@@H]2CCN(C3CCOCC3)C[C@@H]2O1)N1CCOCC1,-9.26
13,CC(C)(C)c1cn(C2CCN(C3CCSC3)CC2)nn1 (stereo unspecified),70.9
14,COCC1CC2(CCN(c3ccccn3)CC2)CN1C(C)C (stereo unspecified),64.7
15,O=C(O)[C@@H]1OCC(=O)N(Cc2cccc(Cl)c2)[C@@H]1c1ccccc1,-25.3
16,CCc1cnc(CNC(=O)NCCCO)s1,-25.6
17,O=C(Nc1ccc2c(c1)OCO2)c1ccc(N2CCCC2)nn1,43.8
18,CC(=O)N1CCCC1c1csc(Nc2cnccn2)n1 (stereo unspecified),13.5
